# Bioassay records as filed in PubChem.
# In the library only some 11% were active in any assay of this set; here they are far more common.
# Tau fibril FP = inhibitors of human tau fibril formation. 280,000 tested, 0.39% active. Potency, µM (highest dose often 57.7 µM), actives largely listed as inhibitors. K18 P301L tau heparin fibrillization, Alexa594 FP, 6 h; note: nearly all actives have a fitted effect of over 55% in size
# Target sequence (P10636 561-689 P618L limits assumed): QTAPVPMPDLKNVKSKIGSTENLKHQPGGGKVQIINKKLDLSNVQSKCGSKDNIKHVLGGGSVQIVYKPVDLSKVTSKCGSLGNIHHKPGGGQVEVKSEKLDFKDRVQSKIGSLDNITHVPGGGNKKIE
#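 Human K18 P301L fragment (15 uM unlabeled plus 0.24 uM Alexa 594-labeled) in 100 mM sodium acetate pH 7 with compound, aggregation induced by 20 uM heparin for 6 hr at 37 C. ThT (30 uM) added for 1 hr, then Alexa 594 FP read.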
# Sfp inh = Sfp phosphopantetheinyl transferase inhibition. Q9F4F7. Biochemical Sfp PPTase activity, qHTS. Potency, µM, hits mostly inhibitors. 310,000 tested, 3.5% active. AID 1490;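 note: the enzyme is Sfp with the accession as filed and its product quenches rhodamine fluorescence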
#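 Buffer: 50 mM Hepes-Na pH 7.6, 10 mM MgCl2, 0.01% Nonidet P-40, 0.01% BSA. Enzyme 15 nM, pre-exposed to compound 15 min; substrates then added and fluorescence change tracked over 30 min.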
# Tau ThT inhib = inhibitors of human tau fibril formation, thioflavin T binding; AID 1460; Potency, µM (series often up to 57.4 µM), usual class: inhibitors; 270,000 tested, 2.1% active; recombinant tau K18 P301L, heparin-induced fibrillization, ThT fluorescence; note: nearly all actives have a fitted effect of over 55% in size
#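 ThT emission at 510 nm, taken 1 hr after adding 30 uM dye, quantifies aggregates formed when 20 uM heparin acts on human tau K18 P301L for 6 hr at 37 C.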
# Tau fluor cs = counter-screen for tau fibril formation inhibitors; tau K18 P301L Alexa594 fluorescence, heparin fibrillization; Potency, µM (titrated, usually from 57.7 µM); 280,000 tested, 0.93% active; note: nearly all actives have a fitted effect of over 55% in size
#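 Human tau K18 P301L (15 uM unlabeled, 0.24 uM Alexa 594-labeled) in 100 mM sodium acetate pH 7 with 20 uM heparin, 6 hr at 37 C. ThT 30 uM added, 1 hr ambient; Alexa 594 FP and total fluorescence read at 555/632 nm.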
# G9a block = inhibitors of human histone lysine methyltransferase G9a | Q96KQ7 | 350,000 tested, 8.8% active | Potency, µM (series often up to 102 µM), most hits filed as inhibitors | AID 504332 | G9a H3K9 monomethylation, AlphaScreen, 2 h; note: nearly all actives have a fitted effect of over 75% in size
# Target sequence (Q96KQ7 913-1193 limits assumed): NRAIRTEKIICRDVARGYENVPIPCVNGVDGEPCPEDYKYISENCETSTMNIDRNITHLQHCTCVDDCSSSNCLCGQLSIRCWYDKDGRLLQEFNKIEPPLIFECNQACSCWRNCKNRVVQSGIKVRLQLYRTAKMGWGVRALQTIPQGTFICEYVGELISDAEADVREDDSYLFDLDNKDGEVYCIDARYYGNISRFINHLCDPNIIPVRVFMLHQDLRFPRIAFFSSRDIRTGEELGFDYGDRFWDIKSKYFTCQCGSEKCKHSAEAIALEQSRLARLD
#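 G9a (20 nM) preincubated 15 min RT with compounds, then 500 nM biotinylated H3K9 peptide and 20 uM SAM added; 2 h RT reaction. Monomethyl-H3K9 product detected by AlphaScreen with anti-H3K9me1 antibody, streptavidin donor and anti-rabbit IgG acceptor beads.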
# Coupling enz = coupling enzyme interference in Giardia aldolase counter-screen; AID 2472; coupling enzyme system counterscreen, AmpLite Red fluorescence; activity change, negative = inhibition, % at 58.2 µM, hits read low; 290,000 tested, 0.67% active; in the data active = activity change below about -30%
#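 Compounds tested against the coupling enzymes alone at 57.5 uM final; readout was AmpLite Red fluorescence (525/598 nm) after 20 min at RT.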
# Numbers stand for hits; i = inactive; ? = inconclusive; nt = no result given; [ ] = dose if it differs, or a comment. Unless noted, calls come from the whole dose curve; as a rule, active = well fitted curve in the direction sought with a large enough effect; inconclusive = small, poorly fitted or top-dose-only effect, or another doubt; inactive = no such curve, though single readings can be large; an effect the other way counts as inactive or inconclusive.
SMILES,Tau fibril FP,Sfp inh,Tau ThT inhib,Tau fluor cs,G9a block,Coupling enz
COc1ccc(/C=C2\SC(=Nc3ccccc3)NC2=O)cc1,nt,i,nt,nt,nt,i
O=C(NCc1ccc(Cl)cc1)C1CCCN(c2ncnc3onc(-c4ccc(F)cc4)c23)C1 (centres undefined),i,nt,i,?,i,nt
COc1cccc(CNC(=O)Nc2ccc3c(c2)N(C)C(=O)c2ccccc2S3)c1,i,nt,i,i,i,nt
O=C(CCCC(=O)Nc1ccc(Br)cc1)N/N=C/c1ccccc1,nt,i,nt,nt,i,i
Cc1ccc(S(=O)(=O)N(CC(=O)Nc2ccc(F)cc2F)Cc2ccc(F)cc2)cc1,i,nt,i,i,i,nt
CC(C)Sc1cc(Cl)nc(NC(=O)Nc2ccccc2)n1,nt,i,nt,nt,i,i
CC(=O)OCC1OC(C#CC(C)(C)C)C=CC1OC(C)=O (centres undefined),?,?,?,i[11.6 µM],nt,i
Cc1ccc(NC(=O)c2cccc(NC3=NC4CS(=O)(=O)CC4S3)c2)cc1 (centres undefined),nt,i,nt,nt,nt,i
CCN(CC)c1ccc(NC(=O)c2ccccc2F)cc1S(=O)(=O)Nc1ccccc1OC,i,14µM,i,i,6.3µM,i
CCN(CC)c1ccc(NC(=O)c2cnn3c(C(F)F)cc(-c4ccccc4)nc23)cc1,i,nt,?,?,2µM,nt
CSc1nc2sc3c(c2c(=O)n1C1CCCCC1)CCN(C)C3,i,i,i,i,50µM,i
CCOc1cc(N2CCOCC2)c(OCC)cc1NS(=O)(=O)c1cc(NC(C)=O)ccc1OC,nt,i,nt,nt,44.7µM,i
CC(C)NC(=O)CCCn1cc([N+](=O)[O-])cn1,i,i,i,i,50µM,i
N#C/C(=N\Nc1cccc(C(F)(F)F)c1)C(=O)c1ccsc1,i,i,14µM,?,40µM,i
CCOc1ccccc1NC(=O)Cn1c(=O)n(-c2ccc(F)cc2)c(=O)c2sc3ccccc3c21,i,nt,i,i,i,nt
O=C(O)c1cc(-c2ccc(/C=N/Nc3ccc([N+](=O)[O-])cn3)o2)ccc1Cl,i,45µM,1.3µM,?,79µM,i
Oc1cnc2ccccc2c1CN1CCOCC1,i,i,i,i,?,i
Cc1c(N=C2C=C(Br)C(=O)C(Br)=C2)c(=O)n(-c2ccccc2)n1C,25µM,40µM,16µM,16µM[quencher],7.1µM,i
COCCCNCC#CCOc1ccc(OC)cc1,i,i,i,i,18µM,i
NNc1nc2sc3c(c2c(=O)n1Cc1ccccc1)CCC3,i,32µM,?,i,?,i
Cc1ccc(CSCCNC(=O)C2CCN(S(=O)(=O)Cc3ccccc3)CC2)cc1,i,nt,i,i,i,nt
Cn1c(=O)oc2cc(S(=O)(=O)N3CCCC(C(=O)NCCc4ccc(Cl)cc4)C3)ccc21 (centres undefined),i,nt,i,i,i,nt
C=COCCNC(=S)Nc1ccccc1,i[2.34 µM],i,i,i,32µM,i
OC(CNC1CCCC1)COc1ccccc1Br (centres undefined),nt,i,nt,nt,nt,i
CC1Nc2nc(NC(=O)C(C)(C)C)[nH]c(=O)c2N(C)C1C (centres undefined),i,i,i,i,i,i
SMILES,Tau fibril FP,Sfp inh,Tau ThT inhib,Tau fluor cs,G9a block,Coupling enz
Cc1nn(-c2ccccc2)c2c1C1(C(=O)N(C)c3ccccc31)C(C#N)=C(N)O2 (centres undefined),?,i,22.4µM,?,i[12.7 µM],-43.8
CCCOc1cccc(C(=O)N2CCCCC2CCN2CCCCC2)c1 (centres undefined),i,nt,i,i,i,nt
Cc1ccc(C)c(N2CCN(C(=O)c3cnn(C(C)(C)C)c3C3CCN(C(=O)OC(C)(C)C)CC3)CC2)c1,i,nt,?,i,i,nt
Cc1cc(N=Nc2ccccc2C(=O)O)c(C)c(C)c1O,i,i,0.89µM,?,32µM,i
CCOC(=O)c1[nH]c2ccccc2c1NC(=O)CC(C)C,i,i,i,i,i[12.7 µM],i
Nc1nc(-c2ccc(Br)s2)c(Br)s1,i,35µM,?,14µM[quencher],?,i
COc1ccc(NC2c3ccccc3C(=O)N2Cc2ccc3c(c2)OCO3)cc1 (centres undefined),i,i,nt,?,45µM,i
Cc1ccc(C)c2[nH]c(=O)c(CN(Cc3ccc4c(c3)OCO4)Cc3nnnn3Cc3ccco3)cc12,i,50µM,i,i,i,i
c1ccc(-c2csc(Nc3ccc4c(c3)OCCO4)n2)cc1,i,?,13µM,14µM[quencher],11µM,i
CC(=O)N1c2ccccc2C(=O)C1N(C)c1ccc(C)cc1 (centres undefined),nt,i,nt,nt,?,i
COc1cccc(/C=C/C(=O)c2cccc([N+](=O)[O-])c2)c1,?,?,?,?,nt,i
COc1ccccc1CNc1nc(C)c(C(=O)N(C)C)s1,nt,45µM,nt,nt,14µM,i
COc1ccc(NC(=O)Cn2c(=O)n(Cc3ccco3)c(=O)c3sc4ccccc4c32)cc1OC,i,nt,i,i,i,nt
O=C(CCN1CCC(c2ccccc2)C1)c1ccc2c(c1)OCCO2 (centres undefined),?,50µM,?,i,7.9µM,i
COc1ccccc1/C=C/C=N/n1c(-c2ccco2)n[nH]c1=S,i,?,?,?,1.26µM,i
CCN1CCN(CC(O)COC(C)C)CC1 (centres undefined),i,i,i,i,50µM,i
CCCNC(=O)C1=CC(c2ccc3c(c2)OCO3)=NS(=O)(=O)N1C,i,nt,i,i,i,nt
C=CCn1c(-c2cccn(Cc3cccc(Cl)c3)c2=O)n[nH]c1=S,i,i,i,i,11µM,i
COc1cc(-c2nnc(SCC(=O)N(C)C3CCCCC3)o2)cc(OC)c1OC,?,nt,i,i,i,nt
CCOc1ccc(NC(=S)Nc2cccnc2)cc1,i,?,i,i,44.7µM,i
O=c1c2ccccc2n(Cc2cccc(Cl)c2)c(=O)n1CCc1ccccc1,i,nt,?,?,i,nt
CCC1(c2ccccc2)NC(=O)N(CC(=O)NNC(=O)COc2ccc(Cl)cc2C)C1=O (centres undefined),nt,nt,nt,nt,i,nt
Cc1onc(-c2c(Cl)cccc2Cl)c1CO/N=C(\C#N)c1c(Cl)cccc1Cl,i,i,i,i,i,i
CCCCSc1nnc2n(-c3ccc(OC)cc3)c(=O)c3c4c(sc3n12)COC(C(C)C)C4 (centres undefined),i,nt,i,i,i,nt
COc1ccc(CNc2ncncc2-c2cccc(NS(C)(=O)=O)c2)c(OC)c1,nt,i,nt,nt,i[0.501 µM],i
SMILES,Tau fibril FP,Sfp inh,Tau ThT inhib,Tau fluor cs,G9a block,Coupling enz
COc1ccc(S(=O)(=O)NNC(=O)C23CC4CC(CC(C4)C2)C3)cc1,nt,i,nt,nt,79.4µM,nt
C=C(C(=O)c1ccccc1)C(C)C(=C)C(=O)c1ccccc1,i,i,28µM,i,i,i
O=C(Nc1nnc(S(=O)(=O)N2CCCCC2)s1)c1ccccc1Br,i,i,?,i,i,i
CCOC(=O)c1cnc2c(c(C)nn2CC)c1NCCN1CCOCC1,i,i,i,i,nt,i
COc1cc2cc(CN(CCCN3CCOCC3)Cc3nnnn3Cc3ccccc3)c(=O)[nH]c2cc1OC,i,i,i,i,nt,i
O=C(CSc1nnc(-c2ccccn2)n1Cc1ccco1)c1ccc(-c2ccccc2)cc1,i,i,i,i,45µM,i
